Common to all, as to assay: NCI-60 one-dose screen, 48 h (100 = growth as untreated, 0 = no growth, -100 = all killed)
Holding throughout (conditions): 10 µM unless noted

Assay [1] deals with RPMI-8226 leukemia.
The subject of assay [2] is OVCAR-8 ovarian.
Assay [3] has as its system OVCAR-5 ovarian.
The test system of assay [4] is OVCAR-4 ovarian.
Assay [5] deals with SK-OV-3 ovarian.
The test system of assay [6] is OVCAR-3 ovarian.
The test system of assay [7] is HS 578T breast.
The subject of assay [8] is NCI/ADR-RES ovarian.
Assay [9] has as its system T-47D breast.
Assay [10] deals with BT-549 breast.
Assay [11] concerns MDA-MB-435 melanoma.
Assay [12] has as its system SW-620 colon.
Assay [13] relates to MCF7 breast.
The test system of assay [14] is HCT-116 colon.
Assay [15] has as its system HCC-2998 colon.
Assay [16] concerns KM12 colon.
For assay [17], the system named is IGROV1 ovarian.

SMILES strings stand for the structures. About 83,000 compounds went through this panel and 20% of them were active in at least one assay; those are over-represented in the sample as a whole.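 48-hour exposure, single concentration, 96-well plates; percent growth endpoint where 0 means no net growth. Active: below 10.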 A number with no mark means an inactive call. Calls of active or inactive are those of the source.

With `O=C1OCC/C1=C\OCCCO/C=C1\CCOC1=O`, the growth in assay [1] was 105%; in [2] it was 106%; in assay [3], 107%; in assay [4], 99.5%; in assay [5] it was 114%; in [6], 110%. Besides, the growth is 112% in assay [7]; 104% in assay [8]; 103% in assay [9]; 96.9% in [10]; 104% in assay [11]; 109% in [12]. The growth is 104% in assay [13], 109% in assay [14], 114% in assay [15] and 114% in assay [16].

In the case of `NCCCc1nnc(CCC(=O)c2nc3ccccc3[nH]2)o1`, the growth was 101% in assay [1]; 110% in assay [2]; 104% in assay [3]; 104% in assay [4]; 106% in assay [5]; 119% in assay [6]. Further, the growth in assay [7] was 112%; in [8] it was 97.9%; in [9] it was 97.7%; in assay [10], 103%; in assay [11] it was 105%; in assay [12] it was 108%. For the same compound, the growth in [13] was 91.4%; in assay [14] it was 100%; in assay [15], 98.1%; in assay [16] it was 115%.

Turning to `CC(=O)NCCSC(=O)C(=O)SCCNC(C)=O`, the growth is 102% in assay [1]; 112% in [2]; 95.8% in assay [3]; 103% in assay [4]; 114% in assay [5]; 115% in assay [6]. The growth in assay [7] was 119%; in [8] it was 100%; in assay [9] it was 105%; in assay [11], 106%; in assay [12], 116%; in assay [13], 125%. For the same compound, the values for the growth in assay [14], in [15] and in assay [16] were 110%, -45.3% (active) and 107%, respectively.

`CCS(=O)(=O)OCCCl`: the growth in assay [1] is 120%; in [2], 103%; in [3], 80.8%; in [4], 100%; in assay [5] it was 87.4%; in assay [7] it was 104%. Further, the growth is -5.43% (active) in assay [8]; 102% in [9]; 89.6% in [10]; 106% in assay [11]; 108% in assay [12]; 102% in assay [13]. Further, the growth in assay [14] is 107%; in assay [16], 115%.

For the compound `O=C(O)c1ccccc1C(=O)OC1CCCC2CCCC21` (stereo not given), the growth in assay [1] was 111%; in [2] it was 106%; in [3], 99.2%; in assay [5] it was 112%; in assay [6], 122%; in assay [8], 99%. Also, the growth was 96.1% in assay [9]; 118% in assay [11]; 111% in assay [12]; 94.6% in assay [13]; 112% in [14]; 98.5% in assay [15]. Besides, the growth in assay [16] was 106%.

As to `COc1ccc2c(c1)/C(=C\c1c[nH]c3ccc(F)cc13)C(=O)N2`, the growth in [1] was 61.5%; in assay [2] it was 81.9%; in [3] it was 100%; in [4], 65.1%; in assay [5], 93.4%; in [6] it was 83.7%. Moreover, the growth was 99.9% in assay [7]; 85.2% in assay [8]; 42.8% in assay [9]; 91.5% in assay [11]; 107% in assay [12]; 60.3% in [13]. Besides, the growth in [14] is 80%; in assay [15], 92.7%; in [16], 21.1%.

As for `Nc1nc(Cl)c2[nH]cnc2n1`, the growth was 107% in [1]; 109% in assay [2]; 93.5% in assay [3]; 101% in assay [4]; 93.2% in assay [5]; 125% in [6]. For the same compound, the growth in assay [7] is 117%; in assay [8], 51%; in [9], 103%; in [11], 102%; in assay [12] it was 105%; in assay [13], 108%. Moreover, the growth in [14] was 104%; in assay [15], -51.2% (active); in assay [16], 109%.

Consider `Cc1ccc([N+](=O)[O-])cc1NC(=O)Nc1cccc(F)c1`, for which the growth was 19.4% in assay [1]; 71.6% in assay [2]; 89.6% in assay [3]; 50.3% in assay [4]; 98.7% in assay [5]; 51.8% in assay [6]. For the same compound, the growth in assay [7] is 120%; in assay [8] it was 64.3%; in assay [9], 29.8%; in assay [11] it was 76.7%; in assay [12] it was 99.7%; in [13], 69.8%. The results for the growth in [14], in assay [15] and in [16] were 44%, 91.8% and 80.9%, respectively.

Take `CO[C@H]1/C=C/O[C@@]2(C)Oc3c(C)c(O)c4c(O)c(c(/C=N/N5CCN(C)CC5)c(O)c4c3C2=O)NC(=O)/C(C)=C\C=C\C(C)[C@H](O)[C@@H](C)[C@@H](O)[C@@H](C)[C@@H](OC(C)=O)[C@@H]1C` (stereo not given in full): the growth in [1] was 108%; in assay [2], 100%; in assay [4], 103%; in assay [5], 113%; in assay [17] it was 105%; in assay [6] it was 107%. For the same compound, the growth in assay [7] is 109%; in assay [8] it was 105%; in assay [9], 107%; in [10], 99.2%; in assay [11], 103%; in [12], 107%. Further, the growth in assay [13] was 98.7%; in assay [14], 101%; in assay [15], 99.5%; in [16] it was 100%.

Regarding `CCC(CCC(C)C1CCC2C3CC=C4CC(O)CCC4(C)C3CCC12C)C(C)C` (stereo not given) (tested in a mixture with another compound), the growth is 81.4% in assay [1]; 89.9% in [2]; 103% in assay [3]; 93.7% in assay [4]; 127% in assay [5]; 103% in assay [6]. Moreover, the growth is 87.3% in assay [7]; 59.6% in assay [8]; 95.3% in assay [9]; 85% in [11]; 104% in assay [12]; 95.8% in assay [13]. Further, the growth was 79% in assay [14], -53.1% (active) in assay [15] and 91.4% in assay [16].

Values taken from PubChem BioAssay (NCI).
